Experimental findings from the supplement of paper PMC8866396 are described below.

For one assay, the system named is IL-6-GFP PC-9GR. Nature of the assay: cell viability (CCK-8 OD) relative to DMSO control (fraction of control); higher = more viable cells. The settings on record: compound concentration: 10 uM; treatment time: 48 h. In outline:
(§1)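 In 96-well plates, 3000 cells/well of PC-9 or PC-9GR lung cancer cells with lentiviral IL-6-GFP overexpression received each compound of a purchased 510-compound library at a final 10 μM for 48 h. Viability, measured by CCK-8 absorbance, is each well's optical density relative to the vehicle control well. Data come from two independent replicates.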

Another assay concerns IL-6-GFP PC-9. The assay is described as above. The settings on record: compound concentration: 10 uM; treatment time: 48 h. Summed up: as §1

± gives the standard deviation of the averaged measurements.

In the case of `CCC1(O)C(=O)OCc2c1cc1n(c2=O)Cc2c-1nc1ccccc1c2CCNC(C)C.Cl` (centres undefined) [Belotecan (CKD-602) hydrochloride], the cell viability in the assay on IL-6-GFP PC-9GR was found to be 0.322 ± 0.15; with IL-6-GFP PC-9, 0.349 ± 0.055.

Consider `O.O=P1(N(CCCl)CCCl)NCCCO1` (centres undefined) [Cyclophosphamide Monohydrate], for which the cell viability with IL-6-GFP PC-9GR was found to be 1.16 ± 0.065; in the assay with IL-6-GFP PC-9, 1.2 ± 0.029.

Regarding `C=CCN1CC(C(=O)N(CCCN(C)C)C(=O)NCC)CC2c3cccc4[nH]cc(c34)CC21` (centres undefined) [Cabergoline], the cell viability in the assay on IL-6-GFP PC-9GR came to 0.968 ± 0.23; in the assay on IL-6-GFP PC-9 it was 1.05 ± 0.21.

Consider `CCC1=CC2CN3CCc4c([nH]c5ccccc45)C(C(=O)OC)(C2)C13` (centres undefined) [Catharanthine], for which the cell viability in the assay on IL-6-GFP PC-9GR came to 1.02 ± 0.093; in the assay on IL-6-GFP PC-9, 1.1 ± 0.1.

In the case of `COc1cc(C2c3cc4c(cc3C(O)C3COC(=O)C23)OCO4)cc(OC)c1OC` (centres undefined) [Picropodophyllin (PPP)], the figures for the cell viability in the assay with IL-6-GFP PC-9GR and with IL-6-GFP PC-9 were 0.668 ± 0.27 and 0.603 ± 0.07, respectively.

On to `O=C(O)c1nn(Cc2ccc(Cl)cc2Cl)c2ccccc12` [Lonidamine], for which the cell viability is 1.29 ± 0.1 with IL-6-GFP PC-9GR and 1.19 ± 0.13 in the assay on IL-6-GFP PC-9.

`COC1=CC2C3Cc4ccc(OC)c(O)c4C2(CCN3C)CC1=O` (centres undefined) [Sinomenine]: the cell viability was 1.31 ± 0.18 in the assay with IL-6-GFP PC-9GR and 1.19 ± 0.097 with IL-6-GFP PC-9.

As to `Cc1cccc(C(C)c2c[nH]cn2)c1C.Cl` (centres undefined) [Medetomidine HCl], the cell viability with IL-6-GFP PC-9GR was 1.25 ± 0.37; with IL-6-GFP PC-9, 1.09 ± 0.011.

In the case of `c1ccc2c(c1)Sc1ccccc1N2CC1CN2CCC1CC2` (centres undefined) [Mequitazine], the cell viability in the assay on IL-6-GFP PC-9GR turned out to be 0.705 ± 0.19; with IL-6-GFP PC-9, 1.01 ± 0.021.

On to `Cl.Cn1c(CCCC(=O)O)nc2cc(N(CCCl)CCCl)ccc21` [Bendamustine HCl], for which the cell viability worked out at 1.26 ± 0.066 in the assay on IL-6-GFP PC-9GR and 1.2 ± 0.11 in the assay on IL-6-GFP PC-9.

`COc1cc2c(cc1O)CC1c3c(cc(O)c(OC)c3-2)CCN1C` (centres undefined) [Boldine]: the results for the cell viability in the assay on IL-6-GFP PC-9GR and in the assay on IL-6-GFP PC-9 were 0.922 ± 0.2 and 1.05 ± 0.11, respectively.

With `CC(C)[N+](C)(CCC(C(N)=O)(c1ccccc1)c1ccccc1)C(C)C.[I-]` [Isopropamide Iodide], the cell viability was 0.876 ± 0.069 in the assay on IL-6-GFP PC-9GR and 0.841 ± 0.16 in the assay with IL-6-GFP PC-9.

Consider `Cn1cc(C2=C(c3cn(C4CCN(Cc5ccccn5)CC4)c4ccccc34)C(=O)NC2=O)c2ccccc21`, for which the cell viability in the assay with IL-6-GFP PC-9GR amounted to 1.09 ± 0.062; in the assay on IL-6-GFP PC-9, 1.09 ± 0.16.

Regarding `COc1cc2c(c(OC)c1OC)-c1ccc(OC)c(=O)cc1C(NC(C)=O)CC2` (centres undefined) [Colchicine], the cell viability in the assay with IL-6-GFP PC-9GR was 0.584 ± 0.1; in the assay with IL-6-GFP PC-9 it was 0.686 ± 0.078.

`CN(C)NC(=O)CCC(=O)O` [Daminozide]: the results for the cell viability in the assay on IL-6-GFP PC-9GR and in the assay on IL-6-GFP PC-9 were 1.09 ± 0.18 and 1.28 ± 0.05, respectively.

With `CC(C)C12OC1C1OC13C1(C)CCC4=C(COC4=O)C1CC1OC13C2O` (centres undefined) [Triptolide (PG490)], the values for the cell viability in the assay with IL-6-GFP PC-9GR and in the assay with IL-6-GFP PC-9 were 0.466 ± 0.21 and 0.447 ± 0.12, respectively.

On to `O=P1(NCCCl)OCCCN1CCCl` (centres undefined) [Ifosfamide], for which the cell viability in the assay on IL-6-GFP PC-9GR came to 1.15 ± 0.092; in the assay on IL-6-GFP PC-9, 0.8 ± 0.02.

In the case of `O=C(O)C1C2CCC(O2)C1C(=O)[O][Na]` (centres undefined) [Sodium Demethylcantharidate], the cell viability in the assay with IL-6-GFP PC-9GR turned out to be 1.12 ± 0.29; in the assay on IL-6-GFP PC-9 it was 1.31 ± 0.083.

With `CCC1(O)C(=O)OCc2c1cc1n(c2=O)Cc2cc3ccccc3nc2-1` (centres undefined) [Camptothecin], the results for the cell viability in the assay with IL-6-GFP PC-9GR and in the assay on IL-6-GFP PC-9 were 0.807 ± 0.36 and 0.364 ± 0.036, respectively.

On to `CC1CCC2N(C1)CC1C3CC4C(CC(O)C5CC(O)CCC54C)C3CCC1C2(C)O` (centres undefined) [Peimine], for which the figures for the cell viability in the assay with IL-6-GFP PC-9GR and in the assay on IL-6-GFP PC-9 were 1.12 ± 0.26 and 1.211 ± 0.0049, respectively.

As for `CC(C)(C)NCC(O)c1ccccc1Cl.Cl` (centres undefined) [Tulobuterol hydrochloride], the results for the cell viability with IL-6-GFP PC-9GR and in the assay on IL-6-GFP PC-9 were 1.07 ± 0.17 and 1.08 ± 0.15, respectively.

Consider `O=c1c2ccccc2[se]n1-c1ccccc1` [Ebselen], for which the cell viability came out at 0.788 ± 0.063 in the assay with IL-6-GFP PC-9GR and 1.36 ± 0.22 in the assay with IL-6-GFP PC-9.

Regarding `CC1CC(=O)CC2CCC3C4CCC(O)C4(C)CCC3C12C` (centres undefined) [Mesterolone], the cell viability with IL-6-GFP PC-9GR stood at 1.26 ± 0.32; in the assay with IL-6-GFP PC-9, 1.21 ± 0.12.

Consider `CC12CCC3C(CCC4=C(O)C(=O)CCC43C)C1CCC2=O` (centres undefined) [Formestane], for which the cell viability came to 1.4 ± 0.13 in the assay on IL-6-GFP PC-9GR and 0.466 ± 0.055 in the assay on IL-6-GFP PC-9.

In the case of `COC(=O)CC(O)(CCC(C)(C)O)C(=O)OC1C(OC)=CC23CCCN2CCc2cc4c(cc2C13)OCO4` (centres undefined) [Harringtonine], the values for the cell viability in the assay with IL-6-GFP PC-9GR and in the assay on IL-6-GFP PC-9 were 0.245 ± 0.14 and 0.323 ± 0.058, respectively.

As to `CC(C)C12OC1C1OC13C1(C)CCC4=C(COC4=O)C1CC1OC13C2=O` (centres undefined) [Triptonide], the cell viability in the assay on IL-6-GFP PC-9GR was found to be 0.403 ± 0.18; with IL-6-GFP PC-9 it was 0.467 ± 0.063.

As for `Cn1c(CCCC(=O)O)nc2cc(N(CCCl)CCCl)ccc21` [Bendamustine], the results for the cell viability in the assay with IL-6-GFP PC-9GR and in the assay with IL-6-GFP PC-9 were 1.02 ± 0.09 and 1.02 ± 0.18, respectively.

Take `Cc1c(N)nc(C(CC(N)=O)NCC(N)C(N)=O)nc1C(=O)NC(C(=O)NC(C)C(O)C(C)C(=O)NC(C(=O)NCCc1nc(-c2nc(C(=O)NCCC[S+](C)C)cs2)cs1)C(C)O)C(OC1OC(CO)C(O)C(O)C1OC1OC(CO)C(O)C(OC(N)=O)C1O)c1c[nH]cn1.O=S(=O)([O-])O` (centres undefined) [Bleomycin sulfate]: the cell viability turned out to be 0.653 ± 0.13 with IL-6-GFP PC-9GR and 0.473 ± 0.051 in the assay with IL-6-GFP PC-9.

Regarding `COC1=CC2C3Cc4ccc(OC)c(O)c4C2(CCN3C)CC1=O.Cl` (centres undefined) [Sinomenine hydrochloride], the figures for the cell viability in the assay on IL-6-GFP PC-9GR and in the assay with IL-6-GFP PC-9 were 1.33 ± 0.43 and 1.28 ± 0.086, respectively.

`CC12CCC3c4ccc(OC(=O)N(CCCl)CCCl)cc4CCC3C1CCC2OP(=O)([O-])[O-].[Na+].[Na+]` (centres undefined) [Estramustine phosphate sodium]: the cell viability with IL-6-GFP PC-9GR amounted to 0.645 ± 0.29; in the assay on IL-6-GFP PC-9, 1.01 ± 0.25.

Consider `NC(Cc1ccc(N(CCCl)CCCl)cc1)C(=O)O` (centres undefined) [Melphalan], for which the cell viability worked out at 0.78 ± 0.037 in the assay on IL-6-GFP PC-9GR and 0.891 ± 0.076 in the assay on IL-6-GFP PC-9.

As to `O=C(O)CCCc1ccc(N(CCCl)CCCl)cc1` [Chloroambucil], the cell viability in the assay on IL-6-GFP PC-9GR worked out at 0.937 ± 0.15; in the assay with IL-6-GFP PC-9, 0.97 ± 0.18.
